Our source for the Potency values is PubChem BioAssay (NCATS).

Inconclusive results are not listed. Calls of active or inactive are those of the source. Calls follow the shape of the dose curve; as a rule, active = well fitted cell-killing curve with a large enough effect; inconclusive = small, poorly fitted or top-dose-only effect, or effect the other way; inactive = no such curve, though single readings can be large or run the other way.
Potency is read from the fitted curve at half-maximal effect.

The first experiment in a line: Quantitative High-Throughput drug screen in 47 multiple myeloma cell lines against the NCATS MIPE library collection: PE2_PLB cell viability assay (AID 1919869). Also: nearly all actives have a fitted effect of over 35% in size. To be noted: PE2_PLB myeloma cells viability, ATP luminescence, 48 h; series mostly up to 45.8 µM. In short, it runs like this: (§1)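 Readout: median RLU from CellTiter-Glo after 5 min at room temperature. Preceding step was 48 h drug treatment of 500 cells/well at 37 °C, 5% CO2, with DMSO-only and media-only control wells.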
On to `Cc1[nH]c(=O)c(C#N)cc1-c1ccncc1`, for which the Potency was 11.8 µM (active). Same read-out and setting: to `OCCC#Cc1nc(-c2ccc(F)cc2)c(-c2ccncc2)n1CCCc1ccccc1` belongs 20.9 µM (active); to `CCOc1cc(N2CCC(O)CC2)ccc1Nc1ncc2c(n1)N(C)c1ccccc1C(=O)N2C`, 3.72 µM (active). Regarding `COc1ccc2nc(S(=O)Cc3ncc(C)c(OC)c3C)[nH]c2c1` (centres undefined), the Potency result is “inactive”. On to `Nc1ccc(S(=O)(=O)Nc2ccnn2-c2ccccc2)cc1`, for which the Potency entry was “inactive”. On the same count and under the same terms, with `O=NN(CCCl)C(=O)NCCCl` the entry was “inactive”; with `COCC(=O)NCC=Cc1ccc2ncnc(Nc3ccc(Oc4ccc(C)nc4)c(C)c3)c2c1`, 16.6 µM (active); with `Cc1c(C)c2c(c(C)c1O)CCC(C)(COc1ccc(CC3SC(=O)NC3=O)cc1)O2` (centres undefined), 20.9 µM (active). On to `Nc1ncnc2nc(-c3ccc(N4CCOCC4)nc3)cc(-c3cccc(Br)c3)c12`, for which the Potency was 18.7 µM (active).

As to `COc1c(Cl)cc2c([nH]c3cnccc32)c1NC(=O)c1cccnc1C`, the Potency was 3.32 µM (active). For the compound `CCc1cc(Nc2nccc(-c3c(-c4ccc(OC)c(C(=O)Nc5c(F)cccc5F)c4)nc4ccccn34)n2)c(OC)cc1N1CCC(N2CCN(S(C)(=O)=O)CC2)CC1`, the Potency was 5.26 µM (active).

Turning to `COc1ccc(-c2ccc3c(N4CCOCC4)nc(N4C[C@@H](C)O[C@@H](C)C4)nc3n2)cc1CO`, the Potency is 0.833 µM (active). On the same count and under the same terms, to `CCn1cc(C(=O)O)c(=O)c2cc(F)c(N3CCNC(C)C3)c(F)c21` (centres undefined) belongs “inactive”; to `Nc1nc2c(ncn2COCCO)c(=O)[nH]1`, “inactive”; to `OC(CN1CCC(Cc2ccc(F)cc2)CC1)c1ccc(Cl)cc1` (centres undefined), “inactive”.

As for `CCN(c1ccccc1)c1cc(NC)[n+](C)c(C)n1`, the Potency result was “inactive”.

As to `CCOC(=O)C1=C[C@]2(CC)CCCN3CCc4c(n1c1ccccc41)[C@@H]32`, the Potency was 9.35 µM (active). Still for that read-out and setting: with `CCCCNc1cc(C(=O)O)cc(S(N)(=O)=O)c1Oc1ccccc1` the entry was “inactive”; with `Cc1cc(Nc2nc(N[C@@H](C)c3ncc(F)cn3)ncc2Cl)n[nH]1`, 10.5 µM (active); with `Cc1cn[nH]c1`, 4.69 µM (active). On the same count and under the same terms, to `COc1cc(Oc2ccnc3cc(OC)c(OC)cc23)ccc1NC(=O)NC(C)c1nccs1` (centres undefined) belongs 23.5 µM (active); to `CN(C)c1ccc(Nc2nc(N)n(C(=O)c3c(F)cccc3F)n2)cc1`, 5.9 µM (active). Still for that read-out and setting: with `Fc1ccc(Cl)cc1-c1nc(Nc2ccncc2)c2nccnc2n1` the figure was 7.43 µM (active). Take `O=c1[nH]cnc2[nH]ncc12`: the Potency is 18.7 µM (active).

As to `CN(C(=O)c1ccc(F)cc1C(F)(F)F)C1CCN(c2nnc(-c3ccnn3C)c3ccccc23)CC1`, the Potency is 18.7 µM (active). In the case of `CC(C)OC(=O)C1=CN(C(=O)c2ccc(F)c(F)c2)CC(C)(C)c2c1[nH]c1ccccc21`, the Potency entry is “inactive”. Still for that read-out and setting: with `Cc1[nH]c(=O)c(C#N)cc1-c1ccc2nccn2c1` the entry was “inactive”; with `COc1ccc2c3n(c(=NC(=O)c4cccnc4)nc2c1OC)CCN3`, 11.8 µM (active). As for `CC(c1cc2ccccc2s1)N(O)C(N)=O` (centres undefined), the Potency result was “inactive”. Still for that read-out and setting: to `O=C(c1cc(Cc2n[nH]c(=O)c3ccccc23)ccc1F)N1CCN(C(=O)C2CC2)CC1` belongs 18.7 µM (active); to `COc1cccc2cc(-c3nc(C4CCC(C(=O)O)CC4)n4ncnc(N)c34)[nH]c12` (centres undefined), 0.372 µM (active); to `COc1ccc([C@@H]2CC(=O)c3c(O)cc(O[C@@H]4O[C@H](CO[C@@H]5O[C@@H](C)[C@H](O)[C@@H](O)[C@@H]5O)[C@@H](O)[C@H](O)[C@@H]4O)cc3O2)cc1O`, “inactive”.

As for `Cn1cnc2c(F)c(Nc3ccc(Br)cc3Cl)c(C(=O)NOCCO)cc21`, the Potency is 0.235 µM (active).

With `CS(=O)(=O)c1cccc(CNc2nc(Nc3ccc4c(c3)CCC(=O)N4)ncc2C(F)(F)F)c1`, the Potency is 18.7 µM (active).

A short description of a further experiment: Quantitative High-Throughput drug screen in 47 multiple myeloma cell lines against the NCATS MIPE library collection: PCM6_Riken cell viability assay (AID 1919870). Also: nearly all actives have a fitted effect of over 30% in size. To be noted: CellTiter-Glo ATP, 48 h; series mostly up to 45.8 µM. A digest of the protocol: as §1
On the technique in general: In ATP-based viability assays light output follows the ATP content of the culture.
For `Cc1[nH]c(=O)c(C#N)cc1-c1ccncc1`, the Potency is 7.43 µM (active). With `CCOc1cc(N2CCC(O)CC2)ccc1Nc1ncc2c(n1)N(C)c1ccccc1C(=O)N2C`, the Potency was 14.8 µM (active). Take `COc1ccc2nc(S(=O)Cc3ncc(C)c(OC)c3C)[nH]c2c1` (centres undefined): the Potency was 20.9 µM (active). `Nc1ccc(S(=O)(=O)Nc2ccnn2-c2ccccc2)cc1`: the Potency result was “inactive”. The same measure, in the same setting: with `O=NN(CCCl)C(=O)NCCCl` the entry was “inactive”; with `COCC(=O)NCC=Cc1ccc2ncnc(Nc3ccc(Oc4ccc(C)nc4)c(C)c3)c2c1`, 20.9 µM (active). On to `Cc1c(C)c2c(c(C)c1O)CCC(C)(COc1ccc(CC3SC(=O)NC3=O)cc1)O2` (centres undefined), for which the Potency was 20.9 µM (active). On the same count and under the same terms, with `COc1c(Cl)cc2c([nH]c3cnccc32)c1NC(=O)c1cccnc1C` the figure was 1.66 µM (active). Still for that read-out and setting: to `CCc1cc(Nc2nccc(-c3c(-c4ccc(OC)c(C(=O)Nc5c(F)cccc5F)c4)nc4ccccn34)n2)c(OC)cc1N1CCC(N2CCN(S(C)(=O)=O)CC2)CC1` belongs “inactive”.

Take `COc1ccc(-c2ccc3c(N4CCOCC4)nc(N4C[C@@H](C)O[C@@H](C)C4)nc3n2)cc1CO`: the Potency is 1.48 µM (active). Regarding `CCn1cc(C(=O)O)c(=O)c2cc(F)c(N3CCNC(C)C3)c(F)c21` (centres undefined), the Potency entry is “inactive”. On to `Nc1nc2c(ncn2COCCO)c(=O)[nH]1`, for which the Potency was 23.5 µM (active). The same measure, in the same setting: to `OC(CN1CCC(Cc2ccc(F)cc2)CC1)c1ccc(Cl)cc1` (centres undefined) belongs “inactive”; to `CCN(c1ccccc1)c1cc(NC)[n+](C)c(C)n1`, “inactive”; to `CCOC(=O)C1=C[C@]2(CC)CCCN3CCc4c(n1c1ccccc41)[C@@H]32`, 8.33 µM (active).

Take `CCCCNc1cc(C(=O)O)cc(S(N)(=O)=O)c1Oc1ccccc1`: the Potency entry is “inactive”. On the same count and under the same terms, with `Cc1cc(Nc2nc(N[C@@H](C)c3ncc(F)cn3)ncc2Cl)n[nH]1` the figure was 6.62 µM (active). For the compound `Cc1cn[nH]c1`, the Potency was 0.0833 µM (active). Consider `COc1cc(Oc2ccnc3cc(OC)c(OC)cc23)ccc1NC(=O)NC(C)c1nccs1` (centres undefined), for which the Potency is 13.2 µM (active). On the same count and under the same terms, with `CN(C)c1ccc(Nc2nc(N)n(C(=O)c3c(F)cccc3F)n2)cc1` the figure was 13.2 µM (active); with `Fc1ccc(Cl)cc1-c1nc(Nc2ccncc2)c2nccnc2n1`, 5.9 µM (active). As for `O=c1[nH]cnc2[nH]ncc12`, the Potency entry is “inactive”.

For the compound `CC(C)OC(=O)C1=CN(C(=O)c2ccc(F)c(F)c2)CC(C)(C)c2c1[nH]c1ccccc21`, the Potency result is “inactive”. Still for that read-out and setting: with `Cc1[nH]c(=O)c(C#N)cc1-c1ccc2nccn2c1` the figure was 2.64 µM (active).

`CC(c1cc2ccccc2s1)N(O)C(N)=O` (centres undefined): the Potency entry is “inactive”. With `O=C(c1cc(Cc2n[nH]c(=O)c3ccccc23)ccc1F)N1CCN(C(=O)C2CC2)CC1`, the Potency is 11.8 µM (active). Same read-out and setting: with `COc1cccc2cc(-c3nc(C4CCC(C(=O)O)CC4)n4ncnc(N)c34)[nH]c12` (centres undefined) the figure was 1.87 µM (active). On the same count and under the same terms, with `COc1ccc([C@@H]2CC(=O)c3c(O)cc(O[C@@H]4O[C@H](CO[C@@H]5O[C@@H](C)[C@H](O)[C@@H](O)[C@@H]5O)[C@@H](O)[C@H](O)[C@@H]4O)cc3O2)cc1O` the entry was “inactive”.

Regarding `Cn1cnc2c(F)c(Nc3ccc(Br)cc3Cl)c(C(=O)NOCCO)cc21`, the Potency was 0.166 µM (active). On the same count and under the same terms, with `CS(=O)(=O)c1cccc(CNc2nc(Nc3ccc4c(c3)CCC(=O)N4)ncc2C(F)(F)F)c1` the figure was 7.43 µM (active).
